A selection: hits, their analogues and other compounds. The true share with any hit is near 3.5%.
TEAD-YAP inh: TEAD-YAP interaction inhibition; HEK-TIYL cells, TEAD-Gal4/YAP UAS-luciferase luminescence; inhibition, % at 9.12 µM; 640,000 compounds, 1.4% hits; AID 1259422; in the data active means inhibition above about 32%
GPR151 ag: activators of human GPR151; Q8TDV0; PathHunter beta-arrestin GPR151 cells, luminescence; activation, % at 11.2 µM; 650,000 compounds, 1% hits; AID 1508602; in the data active means activation above about 4.9%
MITF primary: inhibitors of human MITF | O75030 | AlphaScreen MITF homodimerization, bead proximity signal | inhibition, % at 2.6 µM | 650,000 compounds, 0.91% hits | AID 1259374; in the data active means inhibition above about 50%
FBW7 activator: activators of human E3 ligase FBW7. Q969H0. AlphaScreen FBW7–phospho-cyclin E peptide binding, activator screen. 650,000 compounds, 0.13% hits. normalized activity (activation), % at 26.1 µM; in the data active means normalized activity above about 1.9%;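 further: purified mutant Fbw7 with reduced substrate affinity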
Target sequence (Q969H0 whole entry, looked up): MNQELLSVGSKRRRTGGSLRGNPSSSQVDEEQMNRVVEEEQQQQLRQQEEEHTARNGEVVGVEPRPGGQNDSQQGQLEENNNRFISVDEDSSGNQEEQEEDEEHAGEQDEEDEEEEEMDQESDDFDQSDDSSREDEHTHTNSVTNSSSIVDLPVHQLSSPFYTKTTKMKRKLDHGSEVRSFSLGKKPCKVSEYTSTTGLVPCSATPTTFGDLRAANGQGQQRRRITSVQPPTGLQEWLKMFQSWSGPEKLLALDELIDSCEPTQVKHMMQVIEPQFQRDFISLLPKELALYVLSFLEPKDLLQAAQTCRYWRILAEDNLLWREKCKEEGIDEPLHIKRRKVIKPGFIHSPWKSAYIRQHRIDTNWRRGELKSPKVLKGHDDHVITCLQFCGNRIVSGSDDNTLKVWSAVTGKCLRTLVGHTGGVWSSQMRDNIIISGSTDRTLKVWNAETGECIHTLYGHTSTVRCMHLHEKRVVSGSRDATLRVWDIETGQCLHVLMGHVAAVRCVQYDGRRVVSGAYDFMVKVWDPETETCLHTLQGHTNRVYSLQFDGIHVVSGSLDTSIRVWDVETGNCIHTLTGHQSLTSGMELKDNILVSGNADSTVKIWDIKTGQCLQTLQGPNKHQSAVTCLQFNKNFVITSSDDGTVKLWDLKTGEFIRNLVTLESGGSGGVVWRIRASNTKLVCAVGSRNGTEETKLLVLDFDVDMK
Numbers stand for hits; n = inactive; x = not tested or not shown.

SMILES	TEAD-YAP inh	GPR151 ag	MITF primary	FBW7 activator
CCCOc1ccc(C2C(C(=O)OC)=CN(Cc3ccc(Cl)cc3)C=C2C(=O)OC)cc1	n	n	n	n
O=[N+]([O-])c1cc(Cl)cc(C2N=C(c3ccccc3)NO2)c1O (centres undefined)	n	n	n	n
CC(=O)N1N=C(C(F)(F)F)C2C1=NC1C=CC(Br)=CC1=C2c1ccccc1 (centres undefined)	n	n	n	n
CCOc1cc(/C=C2/C(=N)N3N=C(C(F)(F)F)SC3=NC2=O)ccc1OCCOc1cc(C)cc(C)c1	n	n	n	n
O=C(Nc1ccc2nc(NC(=O)C3CCCCC3)sc2c1)C1CCCCC1	40	n	n	n
Cc1nnsc1C(=O)Nc1ccccc1Cc1ccccc1	n	n	n	n
C=CC[n+]1c(Nc2ccc(NC(C)=O)cc2)sc(C)c1-c1ccccc1	33	n	n	n
COCCCNC(=O)c1cc2c(=O)n3cccc(C)c3nc2n1C	56	n	n	n
CC(=O)Nc1ccc(Nc2ccnc(-c3c(C)nn(C)c3C)n2)cc1	53.8	n	n	n
Cc1ccccc1-c1nc2cc(NC(=O)c3cc([N+](=O)[O-])ccc3Cl)ccc2o1	33.3	n	n	n
CC1=NN(C(=S)c2ccccc2)C(C)(O)C12CC2 (centres undefined)	33	n	n	n
NNC(=O)c1c(N)n(-c2ccc3ccccc3c2)c2nc3ccccc3nc12	46.6	n	n	n
O=C1CCCN1C(=O)CSc1nc(-c2ccccc2)cs1	n	n	n	n
COc1ccccc1NC(=S)NCCN1CCOCC1	n	n	n	n
COC(=O)c1ccc(C)c(NS(=O)(=O)c2ccc(C)c([N+](=O)[O-])c2)c1	n	n	n	n
Cc1cc(C)cc(C(=O)Nc2nc(C)cs2)c1	n	n	n	n
CCOC(=O)c1oc2ccccc2c1NC(=O)C1CCN(S(=O)(=O)c2ccc(C)cc2)CC1	35.4	n	n	n
OCCNc1nccn2c(-c3ccccc3CO)cnc12	n	n	n	2.1
Cn1c(-c2ccccc2)cn2cc(-c3ccc(F)cc3)nc12	97	n	n	n
COc1ccc(OC)c(CN2CCc3nnc(CCNC(=O)C4CCCCC4)n3CC2)c1	n	n	n	n
COc1cc(-c2cc(=O)c3cc(O)ccc3o2)cc(OC)c1OC	n	n	n	n
O=c1c2cc(Cl)ccc2[nH]c(=S)n1C1CCCCC1	n	n	n	n
COc1ccccc1NC(=O)c1sc2nc(C)nc(N3CCN(c4ccccn4)CC3)c2c1C	n	n	n	n
CCC(C)C(NC(=O)c1ccc(OC(=O)c2ccc(C(=O)Oc3ccc(C(=O)NC(C(=O)OC)C(C)CC)cc3)cc2)cc1)C(=O)OC (centres undefined)	n	n	n	n
CCOc1ccc(Nc2nc(-c3sc(C)nc3C)cs2)cc1	41.3	n	n	n
SMILES	TEAD-YAP inh	GPR151 ag	MITF primary	FBW7 activator
O=C(Nc1ccc(Oc2ccccc2)cc1)c1ccc(F)c(S(=O)(=O)NC2CCCCC2)c1	58	n	n	n
CSc1ccc(/C=N\NC(=O)c2ccccn2)cc1	49	n	n	n
CCOc1ccc2ccccc2c1/C=N/NC(N)=S	40	n	n	n
c1ccc(OCCNc2ncnc3nc(N4CCc5ccccc5C4)[nH]c23)cc1	n	n	n	n
CCc1nc(SCC(=O)NCc2cccs2)c2c(C)c(C)sc2n1	n	n	n	8.1
COc1cccc(-n2c(SCC(=O)N3CCN(c4ccccc4OC)CC3)nc3n[nH]c(C)c3c2=N)c1	43	n	n	n
CN(Cc1nc(-c2ccc3c(c2)OCO3)no1)CC1Cc2ccccc2O1 (centres undefined)	n	n	n	n
O=C(c1ccc2c(=O)n(-c3ccccc3)c(SCc3cccc(Cl)c3)nc2c1)N1CCCCC1	n	n	n	n
CCOC(=O)c1c(NC(=O)/C=C/C(=O)O)sc2c1CCCCCC2	35.3	n	n	n
Cc1cc(Nc2ccc(N3CCOCC3)cc2)nc(Nc2ccccn2)n1	n	n	n	n
COCCCNC(=O)c1cnn2c(C)c(Cc3ccc(C)cc3)c(C)nc12	40	n	n	n
O=C(CSc1cc(N2CCOCC2)ncn1)c1cccs1	73	n	n	n
O=C(Nc1nc([N+](=O)[O-])cs1)c1ccc(Cl)cc1Cl	88	n	n	n
CCNC(=O)CCCc1nc(-c2ccccc2Cl)no1	35.5	n	n	n
O=C(CCc1ccccc1)Nc1cc(Cl)ccc1Cl	n	n	n	n
Cc1ccc(OCC(=O)Nc2ccc(Br)cc2)cc1C	n	n	n	n
O=C(Nc1cc(NC(=O)c2ccccc2)c(C(=O)O)cc1C(=O)O)c1ccccc1	n	n	n	n
Cc1ccc(NC(=O)CSc2nnc(NC(=O)COc3ccc(Cl)cc3)s2)cc1	n	n	n	n
CC(=O)N(/C=C1\Sc2ccccc2C1=O)c1ccc(C(=O)O)cc1	n	n	n	n
COc1ccc(/C=N/NC(=O)Cc2cc(=O)[nH][nH]2)c(OC)c1OC	n	n	n	n
O=C(Nc1ccc2oc(-c3ccccc3)nc2c1)c1cc([N+](=O)[O-])ccc1Br	36.0	n	n	n
CCOC(=O)c1sc(C)c(C(=O)NC2CCCCC2)c1N	n	n	n	n
Cc1n[nH]c(C)c1S(=O)(=O)N1CC(C)CC(C)C1 (centres undefined)	n	n	n	n
COc1ccc(C(=O)Nc2cccc(OC(=O)c3cc(S(=O)(=O)N4CCOCC4)ccc3Cl)c2)cc1	55	n	n	n
CC12COC3(C(=O)Nc4ccccc4)CC1CCC32C (centres undefined)	n	n	n	n
SMILES	TEAD-YAP inh	GPR151 ag	MITF primary	FBW7 activator
COc1ccc(CCNc2ncnc3sc(C)cc23)cc1OC	61.0	n	n	n
Cc1ccnc(NC(=O)CSc2nnc3c4ccccc4n(CCc4ccccc4)c3n2)c1	35	n	n	n
CN(C)CCNC(=O)c1ccc(-c2cnc3c(Nc4ccc5[nH]ccc5c4)nccn23)cc1	39	n	n	n
CCN1CCN(Cc2c(O)ccc3c(=O)c(Oc4cc(C)cc(C)c4)c(C(F)(F)F)oc23)CC1	n	n	n	n
COCCNc1ccc2ncc(-c3cccc(N(C)C)c3)n2n1	n	n	n	n
O=C1CC(N2CCN(c3ccc(O)cc3)CC2)C(=O)N1Cc1ccc(F)cc1 (centres undefined)	n	n	n	n
CN(C)CCNc1nc(-c2ccc(C(C)(C)C)cc2)nc2ccccc12	37	n	n	n
COC(=O)c1c(NC(C)=O)c2c(C)c(C)sc2n1Cc1cccc(OC)c1	n	n	n	n
O=C(c1nc2sccn2c1CN1CCOc2ccccc2C1)N1CCCCCCC1	n	n	n	n
Oc1c(C(Nc2cccc(C(F)(F)F)c2)c2ccccn2)ccc2cccnc12 (centres undefined)	n	n	51	n
COc1cccc(C2=CC(c3ccccc3F)n3c(nc4ccccc43)N2)c1 (centres undefined)	n	n	n	n
COc1ccc(CCC(=O)N2CCC3(CC2)OCc2ccccc2O3)cc1	n	n	n	n
CCC(=O)Nc1ccc(C(=O)N/N=C/c2ccc(C#N)cc2)cc1	n	n	n	n
C[C@@H](O)C(=O)N1CCCN(S(=O)(=O)c2cccc3cnccc23)CC1	n	n	n	n
Nn1c(SCC(=O)NC2CCCc3ccccc32)nnc1C(F)(F)F (centres undefined)	34	n	n	n
C=CCN(c1ccccc1)S(=O)(=O)c1ccc(F)c(C(=O)Nc2ccc(Cl)cc2C(F)(F)F)c1	n	n	n	n
CC(=O)c1ccccc1-c1ccc2c(c1)CC(CNC(=O)c1ccc[n+]([O-])c1)O2 (centres undefined)	n	n	n	n

Screens as filed in PubChem BioAssay.
